Experimental data published in paper PMC5540273 (PLoS ONE, 2017).
Several values for one entry are separate records, joined by “and”; a condition that tells them apart may be missing. Equal values may be shown once. Read-outs that look alike come from different tables or passages of the source.

Key:
GRK4 = conditions: concentration: 1 μM, replicates: in singlicate; n = 1
GRK7 = conditions: concentration: 1 μM, replicates: in singlicate; n = 1
GSK3A = conditions: concentration: 1 μM, replicates: in singlicate, n = 1
GSK3B = conditions: n = 1
HASPIN = tested on: T1, HASPIN; conditions: concentration: 1 μM, replicates: in singlicate, n = 1
T1 construct: gene GSG2

HCK = conditions: concentration: 1 μM, replicates: in singlicate, n = 1
HIPK1 = conditions: concentration: 1 μM, replicates: in singlicate; n = 1
HIPK2 = conditions: concentration: 1 μM, replicates: in singlicate, n = 1
HIPK3 = conditions: concentration: 1 μM, replicates: in singlicate, n = 1
HIPK4 = conditions: concentration: 1 μM, replicates: in singlicate, n = 1
[1] = concentration: 1 μM, replicates: in singlicate
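Also: KINOMEscan kinase panel screen.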

Compound | %Inh (GRK4) [%] | %Inh (GRK7) [%] | %Inh (GSK3A) [%] | %Inh (GSK3B; [1]) [%] | %Inh (HASPIN) [%] | %Inh (HCK) [%] | %Inh (HIPK1) [%] | %Inh (HIPK2) [%] | %Inh (HIPK3) [%] | %Inh (HIPK4) [%] | %Inh (GSK3B; 1 µM) [%] | %Inh (GSK3A; 1 µM) | %Inh (GSK3B; concentration: 1 μM, replicates: in singlicate, 1 µM) | %Inh (HASPIN; 1 µM) | %Inh (HCK; 1 µM) | %Inh (HIPK2; 1 µM) | %Inh (HIPK3; 1 µM) | %Inh (HIPK4; 1 µM)
Cc1nnc(-c2ccc3ncc(-c4ccc(S(C)=O)cc4)n3c2)o1 (centres unmarked) | 0 | 16 | 1 | 1 | 30 | 0 | 21 | 40 | 16 | 5 | – | – | – | – | – | – | – | –
O=C(NCCNc1ccnc(Nc2ccc(F)cc2)n1)Nc1ccccc1F [GSK1379880] | 0 | 0 | 2 | 0 | 0 | 0 | 0 | 0 | 19 | 0 | – | – | – | – | – | – | – | –
O=C1Cc2cc(Nc3nc(NCc4cccc(S(=O)(=O)C(F)(F)F)c4)ncc3C(F)(F)F)ccc2N1 | 8 | 0 | 47 | 0 | 8 | 21 | 0 | 7 | 0 | 0 | – | – | – | – | – | – | – | –
CC(=O)Nc1ccc(COc2ccc(Nc3ccnc4cc(-c5ccccn5)ccc34)cc2)cc1.Cl [GW440148] | 0 | 0 | 34 | 12 | 13 | 52 | 0 | 0 | 12 | 7 | – | – | – | – | – | – | – | –
c1ccc(-c2cc(-c3c[nH]nc3-c3ccccn3)ccn2)cc1 [GW576604] | 0 | 0 | 11 | 0 | 16 | 0 | 0 | 0 | 15 | 6 | – | – | – | – | – | – | – | –
Cn1ccc2ncnc(Oc3ccc(NC(=O)Nc4ccncc4)c(Cl)c3)c21 | 19 | 0 | 29 | 0 | 28 | 0 | 17 | 0 | 0 | 0 | – | – | – | – | – | – | – | –
CN(C(=O)c1ccc(-c2cc(-c3c[nH]nc3-c3ccccn3)ccn2)cc1)C1CCOCC1 [GW810083] | 4 | 0 | 0 | 4 | 0 | 0 | 22 | 25 | 0 | 0 | – | – | – | – | – | – | – | –
O=C(Nc1n[nH]c2cc(-c3cccc(F)c3)ccc12)C1CC1 [SB-735464] | 38 | 6 | 43 | – | 30 | 0 | 7 | 22 | 31 | 9 | 22 | – | – | – | – | – | – | –
Cc1ccc(NC(=O)c2ccnc(N3CCN(C)CC3)c2)cc1-c1ccc(C(=O)NCC2CC2)cc1 [GW775604] | 15 | 0 | 0 | 0 | 0 | 9 | 0 | 0 | 0 | 0 | – | – | – | – | – | – | – | –
COc1cc2ncn(-c3cc(OCc4sccc4Cl)c(C(N)=O)s3)c2cc1OC [GSK448459] | 30 | 0 | 0 | 6 | 5 | 0 | 44 | 28 | 23 | 69 | – | – | – | – | – | – | – | –
O=C(NCCCN1CCOCC1)c1cccc(Nc2nccc(Nc3ccc(Oc4ccccc4)cc3)n2)c1 [GW663929] | 0 | 0 | 21 | 0 | 0 | 96.9 | 14 | 0 | 0 | 5 | – | – | – | – | – | – | – | –
CCCCCc1nc2c(N)ncnc2n1CCCCC [SKF-97255] | 21 | 0 | 0 | 34 | 2 | 26 | 43 | 0 | 13 | 1 | – | – | – | – | – | – | – | –
COc1ccc(COc2cc(-n3cnc4ccccc43)sc2C(N)=O)cc1 [GSK1024304] | 1 | 0 | 14 | 0 | 0 | 0 | 18 | 18 | 21 | 8 | – | – | – | – | – | – | – | –
Fc1ccc(-c2ncn(CCCN3CCOCC3)c2-c2cccnc2)cc1 [SB-211743] | 14 | 0 | 24 | 20 | 41 | 34 | 38 | 0 | 18 | 4 | – | – | – | – | – | – | – | –
Cc1cccc(-c2nc(-c3ccc(S(C)(=O)=O)cc3)sc2-c2ccncc2)c1 | 0 | 31 | 0 | 3 | 0 | 11 | 8 | 0 | 15 | 4 | – | – | – | – | – | – | – | –
CC(C)(CN)c1nc(-c2ccc(Cl)c(O)c2)c(-c2ccncc2)[nH]1.O=C(O)C(F)(F)F [SB-477794] | 0 | 0 | – | – | – | – | 0 | – | – | – | – | 49% and 58% | 29% and 14% | 58% and 57% | 96.6% and 96% | 1% and 37% | 20% and 4% | 0% and 13%
Cc1c2ccc(N(C)c3ccnc(Nc4cccc(S(N)(=O)=O)c4)n3)cc2nn1Cc1ccccc1.Cl.Cl [GW787226] | 21 | 0 | 0 | 0 | 0 | 91.7 | 23 | 0 | 0 | 0 | – | – | – | – | – | – | – | –
